Laboratory results from PubChem BioAssay AID1159580 (chemical genetic matrix, 2015).
Several values for one entry are separate records, joined by “and”; a condition that tells them apart may be missing. Equal values may be shown once. Screen size: about 5,500 compounds; about 2,000 (36%) were called active. About 18% were inconclusive and are not listed. Rule as the data show it: active = normalized growth mostly below about 0.91 (no sharp cut-off); inconclusive = no clear call, values can overlap the other calls; inactive = mostly above about 0.92. This is one part of the list.

Test: chemical genetic growth profiling, strain panel (AID 1159580);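 also: tested at 20 µM; growth read once vehicle control cultures reached saturation at 30 °C; 1 = growth at the plate median or of vehicle wells; lower values mean less growth of the strain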
Conditions: S. cerevisiae deletion strains, growth OD

Measured: normalized growth

Cn1c(=O)c2c(ncn2CCO)n(C)c1=O
inactive: locus YAL013W, strain DEP1, active compounds read low 1 | locus YAL021C, strain ccr4, active compounds read low 1.02 | locus YAL026C, strain drs2, active compounds read low 1.02 | locus YAL030W, strain snc1, active compounds read low 1.02 | locus YBL061C, strain skt5, active compounds read low 1.03 | locus YBR009C, strain hhf1, active compounds read low 1.02 | locus YBR021W, strain FUR4, active compounds read low 1.04 | locus YBR023C, strain chs3, active compounds read low 1.01 | locus YBR171W, strain sec66, active compounds read low 1.03 | locus YBR229C, strain ROT2, active compounds read low 1 | locus YBR231C, strain swc5, active compounds read low 1.02 | locus YBR279W, strain paf1, active compounds read low 1.02 | locus YCL011C, strain gbp2, active compounds read low 1.02 | locus YCL016C, strain dcc1, active compounds read low 1.01 | locus YCL029C, strain bik1, active compounds read low 1.02 | locus YCL061C, strain MRC1, active compounds read low 1.02 | locus YCL069W, strain vba3, active compounds read low 1.02 | locus YCR088W, strain abp1, active compounds read low 1.02 | locus YDL005C, strain med2, active compounds read low 1.02 | locus YDL035C, strain GPR1, active compounds read low 0.997 | locus YDL040C, strain nat1, active compounds read low 1.01 | locus YDL074C, strain BRE1, active compounds read low 1.04 | locus YDL101C, strain DUN1, active compounds read low 1.02 | locus YDL134C, strain PPH21, active compounds read low 1 | locus YDL185W, strain tfp1, active compounds read low 1 | locus YDL192W, strain arf1, active compounds read low 1.01 | locus YDR001C, strain nth1, active compounds read low 1.02 | locus YDR069C, strain doa4, active compounds read low 1.03 | locus YDR101C, strain arx1, active compounds read low 1.01 | locus YDR137W, strain rgp1, active compounds read low 1.04 | locus YDR150W, strain NUM1, active compounds read low 1 | locus YDR159W, strain sac3, active compounds read low 1.02 | locus YDR162C, strain NBP2, active compounds read low 1.01 | locus YDR195W, strain ref2 0.995 | locus YDR297W, strain sur2, active compounds read low 1 | locus YDR318W, strain mcm21, active compounds read low 1 | locus YDR334W, strain swr1, active compounds read low 1.02 | locus YDR335W, strain msn5, active compounds read low 1.02 | locus YDR388W, active compounds read low 0.998 | locus YDR392W, strain spt3, active compounds read low 1.03 | locus YDR502C, strain sam2, active compounds read low 0.978 | locus YEL003W, strain gim4, active compounds read low 1.02 | locus YEL037C, strain rad23, active compounds read low 1.05 | locus YEL061C, strain CIN8 (second series), active compounds read low 1.02 | locus YEL061C, strain CIN8, active compounds read low 1 | locus YER015W, strain faa2, active compounds read low 1.02 | locus YER016W, strain bim1, active compounds read low 1.01 | locus YER110C, active compounds read low 1.01 | locus YER111C, strain swi4, active compounds read low 1.03 | locus YER155C, strain BEM2 (second series), active compounds read low 1.04 | locus YER155C, strain BEM2, active compounds read low 1.01 | locus YER167W, strain BCK2, active compounds read low 0.979 | locus YFR010W, strain ubp6, active compounds read low 1.02 | locus YGL078C, strain dbp3, active compounds read low 0.994 | locus YGL086W, strain mad1, active compounds read low 0.986 | locus YGL167C, strain pmr1, active compounds read low 1.02 | locus YGL173C, strain kem1, active compounds read low 1.03 | locus YGL227W, strain vid30, active compounds read low 1 | locus YGL240W, strain doc1, active compounds read low 1.02 | locus YGL248W, strain PDE1, active compounds read low 1.01 | locus YGL253W, strain hxk2, active compounds read low 1.02 | locus YGR078C, strain PAC10, active compounds read low 1.02 | locus YGR135W, strain pre9, active compounds read low 0.971 | locus YGR229C, strain SMI1, active compounds read low 0.99 | locus YGR252W, strain gcn5, active compounds read low 0.912 | locus YHR013C, strain ard1, active compounds read low 1.04 | locus YHR027C, strain rpn1, active compounds read low 1 | locus YHR030C, strain SLT2, active compounds read low 0.999 and 0.984 | locus YHR079C, strain IRE1 (second series), active compounds read low 1.01 | locus YHR079C, strain IRE1, active compounds read low 0.974 | locus YHR094C, strain hxt1, active compounds read low 0.998 | locus YHR129C, strain ARP1, active compounds read low 1.02 | locus YHR142W, strain chs7, active compounds read low 1.02 | locus YHR200W, strain rpn10, active compounds read low 0.994 | locus YIL066C, strain RNR3, active compounds read low 1.01 | locus YIL073C, strain SPO22, active compounds read low 0.927 | locus YIL125W, strain kgd1, active compounds read low 0.988 | locus YIR030C, strain dcg1, active compounds read low 1.01 | locus YJL092W, strain hpr5, active compounds read low 1.02 | locus YJL095W, strain BCK1 (second series), active compounds read low 1 | locus YJL095W, strain BCK1, active compounds read low 1.04 and 0.969 | locus YJL115W, strain asf1, active compounds read low 1.02 | locus YJL129C, strain trk1, active compounds read low 1.04 | locus YJL134W, strain LCB3, active compounds read low 1.01 | locus YJL154C, strain vps35, active compounds read low 1.02 | locus YJL164C, strain tpk1, active compounds read low 1.02 | locus YJL166W, strain qcr8, active compounds read low 1.02 | locus YJL168C, strain set2, active compounds read low 1.01 | locus YJL187C, strain SWE1 (second series), active compounds read low 1.03 | locus YJL187C, strain SWE1, active compounds read low 1.01 | locus YJR043C, strain POL32, active compounds read low 1.03 | locus YJR066W, strain TOR1, active compounds read low 0.909
